One assay can be described thus: small molecules captured by biotinylated probe aFST – biochemical, small-molecule microarray, fluorescence 635/667, stem cell growth factor project, primary screen (AID 1086).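 Further: score merges 667 nm fluorescence with signal-to-noise of each printed compound spot.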 The settings on record: higher = more signal.
On to `CC(C)N1CC=CC23O[C@@H]4C=CCOC(=O)[C@@H]4[C@H]2C(=O)N(CCCO)[C@@H]3C1=O` (some centres undefined), for which the composite z-score is -0.436.
Same read-out and setting: under `C=CCNC(=O)[C@H]1[C@@H]2C(=O)O[C@@H](c3ccccc3)[C@@H](c3ccccc3)N2[C@@H](c2ccc(O)cc2)[C@]12C(=O)N(C(=O)OCCOC)c1ccccc12` stands 0.303; under `O=C1OCC=C[C@H]2OC34C=CCN(c5ccc(Cl)cc5)C(=O)[C@H]3N(CCO)C(=O)[C@@H]4[C@@H]12` (some centres undefined), -0.915.

The next assay is described as follows: binders of probe aHhip on microarray, primary screen, stem cell growth factor project, biochemical, small-molecule microarray, fluorescence 635/667 (AID 1087).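 Further: score merges spot fluorescence at 667nm with spot signal to noise ratio.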 The settings on record: higher = more signal.
For the molecule `Cc1ccc(S[C@]2(C(=O)O)CC(=O)N(Cc3cc(C(F)(F)F)cc(C(F)(F)F)c3)[C@@H]2c2ccc(CO)cc2)cc1`, the composite z-score was -0.464.
Take `CCOC(=O)[C@H]1[C@@H]2C(=O)N3CCC[C@H]3[C@H](O[Si](C(C)C)(C(C)C)C(C)C)[C@H]2C=C2CCN(S(=O)(=O)c3ccc(C)cc3)C[C@H]21`: the composite z-score is -0.164.
Molecule `CO[C@H]1O[C@H](CO)[C@@H](OC(=O)Nc2ccccc2-c2ccccc2)[C@H](OC(=O)Nc2ccc3c(c2)OCO3)[C@H]1OC(=O)Nc1ccc2c(c1)OCO2` had a composite z-score of -0.0618.
Still for that read-out and setting: then `COc1ccccc1CN1C(=O)c2ccccc2[C@@]2(Cc3ccccc3N(CC(F)(F)F)C2=O)[C@@H]1c1ccc(CO)cc1`, with -0.403.
On to `CN(C)C(=O)[C@@]1(Cc2ccccc2CN=[N+]=[N-])N=C(c2ccc(OCCCO)cc2)O[C@H]1c1ccccc1CN=[N+]=[N-]`, for which the composite z-score is -0.388.
`COc1ccc(CCN2C(=O)[C@@]3(Cc4ccccc42)c2ccccc2C(=O)N(Cc2ccccc2OC)[C@H]3c2ccc(CO)cc2)cc1` yielded a composite z-score of 0.21.
For `O=C1C2C=CC(C(O)c3ccc(Br)cc3)N(Nc3ccccc3F)C2C(=O)N1c1ccccc1` (centres undefined), the composite z-score is -0.0346.
`C=CCC(OC(C)=O)[C@@H]1[C@@H](N(Cc2cccc3ccccc23)C(=O)Cc2ccc(OC)cc2)c2cc(OCCCO)ccc2N1C(=O)c1ccc2ccccc2n1` (some centres undefined): the composite z-score is -0.152.
On the same count and under the same terms, under `COC(=O)C(CC#Cc1ccc2c(c1)[C@]1(C(=O)N2)[C@H](c2ccccc2OCCO)N2[C@H](c3ccccc3)[C@H](c3ccccc3)OC(=O)[C@H]2[C@@H]1C(=O)NC[C@H](O)c1ccccc1)C(=O)OC` stands -0.4.
In turn, `COc1ccc([Si](C)(C)[C@H]2[C@H](CCO)O[C@@]3(C(=O)N(Cc4cccc(N5C(=O)COc6ccccc65)c4)c4ccccc43)[C@@H]2C)cc1` returned a composite z-score of -0.333.
Molecule `CCCCCCc1nc(C2CC2)cc2c1[Si](C(C)C)(C(C)C)OC2` registered a composite z-score of -0.137.
The same measure, in the same setting: then `C=CCNC(=O)[C@@H]1[C@H]2C(=O)O[C@H](c3ccccc3)[C@H](c3ccccc3)N2[C@H](c2ccc(O)cc2)[C@@]12C(=O)N(C(=O)OCCOC)c1ccc(C#CC3(O)CCCCCC3)cc12`, with -0.312; and `CC(CO)N1C(=O)[C@@H]2[C@H]3C(=O)OCC=C[C@H]3OC23C=CCN(Cc2ccccc2)C(=O)[C@@H]13` (some centres undefined), with 0.12; and `[N-]=[N+]=NCc1ccccc1C[C@@]1(C(=O)NCc2ccccc2)N=C(c2ccc(OCCCO)cc2)O[C@@H]1c1ccccc1N=[N+]=[N-]`, with 0.143.
In the case of `C=CCN1Cc2ccccc2[C@H]2OC(c3ccc(OCCCO)cc3)=N[C@@]2(CC=C)C1=O`, the composite z-score turned out to be 0.0401.
Same read-out and setting: under `Cc1cc(C)cc(N2C(=O)CSC2c2cccc([N+](=O)[O-])c2)c1` (centres undefined) stands -0.0994; under `CCOc1cc(C(O)C2C=CC3C(=O)N(C)C(=O)C3N2Nc2ccccc2)ccc1O` (centres undefined), 0.24; under `[N-]=[N+]=Nc1ccccc1C[C@]1(C(N)=O)N=C(c2ccc(OCCCO)cc2)O[C@H]1c1ccccc1N=[N+]=[N-]`, -0.0237.
Still for that read-out and setting: then `NC(=O)NCC#Cc1ccc2c(c1)[C@]1(C(=O)N2)[C@H](C(=O)O)[C@H]2C(=O)O[C@H](c3ccccc3)[C@H](c3ccccc3)N2[C@@H]1c1ccc(OCCO)cc1`, with -0.0994; and `CCCCCCc1nc(C2CC2)cc2c1[Si](C(C)C)(C(C)C)O[C@H]2c1ccccc1`, with -0.0618.
The same measure, in the same setting: then `COc1cc2c(cc1OC)CN(C(=O)[C@@H]1[C@H]3C(=O)O[C@H](c4ccccc4)[C@H](c4ccccc4)N3[C@H](c3ccc(OCCO)cc3)[C@@]13C(=O)Nc1ccc(C#CC4(O)CCCCCC4)cc13)CC2`, with -0.6; and `O=C1C[C@@](C(=O)NCCN2CCOCC2)(c2ccc([N+](=O)[O-])cc2)[C@@H](c2ccc(CO)cc2I)N1C1CCCCC1`, with -0.0717.
Molecule `COC(=O)[C@@]1(Cc2ccc(F)cc2)[C@H]2c3cc(C(=O)N4CCCC4)n(CCc4ccc(O)c(O)c4)c3C[C@H]2CN1C(=O)c1ccccc1` showed a composite z-score of 2.44.
In turn, `CC(C)N1C(=O)C[C@@](C(=O)NCCCN(C)C)(c2ccc([N+](=O)[O-])cc2)[C@H]1c1ccc(CO)cc1` came in with a composite z-score of -0.409.
Same read-out and setting: then `COC(=O)C1=CC(CCCO)=CC(C2CC2)N(C)C=C1C(=O)OC` (centres undefined), with -0.0994; and `COC(=O)c1c(CC[C@@H](CO)NC(=O)N2CCC[C@H]2Cn2cc(Cc3ccccc3)nn2)oc(C(C)=O)c1C(=O)OC`, with 0.2; and `O=C(N1CCCCC1)[C@@]1(CCS(=O)(=O)c2ccccc2)COC(c2ccc(OCCCO)cc2)=N1`, with 0.0972.
On the same count and under the same terms, then `CC1=C[C@@]2(CO)C(=O)[C@]3(CO3)[C@@H]1[C@H]1[C@]2(C)C=C(CO)C(=O)[C@]12CO2`, with 0.459.
Still for that read-out and setting: then `CCCNC(=O)[C@@]1(c2ccc([N+](=O)[O-])cc2)CC(=O)N(C2CCCCC2)[C@@H]1c1ccc(CO)cc1`, with 0.113; and `NC(=O)NCC#Cc1ccc2c(c1)[C@]1(C(=O)N2)[C@H](C(=O)NC[C@H](O)c2ccccc2)[C@H]2C(=O)O[C@H](c3ccccc3)[C@H](c3ccccc3)N2[C@@H]1c1ccc(OCCO)cc1`, with -0.131; and `O=C1NC(=O)C2C1C=CC(C(O)CCc1ccccc1)N2Nc1ccc(Cl)cc1Cl` (centres undefined), with 0.011.
`CCCCC=C[C@@H](NC(=O)c1ccc(-c2ccccc2)cc1)c1ccccc1` returned a composite z-score of 0.21.
Take `COc1ccc([Si](C)(C)[C@@H]2[C@@H](CC(=O)N(CCO)Cc3ccccc3)O[C@]3(C(=O)N(Cc4cccc(N5CCOC5=O)c4)c4ccccc43)[C@H]2C)cc1`: the composite z-score is -0.248.
In turn, `CC(C)N1CC=CC23O[C@@H]4C=CCOC(=O)[C@@H]4[C@H]2C(=O)N(CCCO)[C@@H]3C1=O` (some centres undefined) had a composite z-score of -0.16.
As to `C=CCNC(=O)[C@H]1[C@@H]2C(=O)O[C@@H](c3ccccc3)[C@@H](c3ccccc3)N2[C@@H](c2ccc(O)cc2)[C@]12C(=O)N(C(=O)OCCOC)c1ccccc12`, the composite z-score was -0.541.
Still for that read-out and setting: under `O=C1OCC=C[C@H]2OC34C=CCN(c5ccc(Cl)cc5)C(=O)[C@H]3N(CCO)C(=O)[C@@H]4[C@@H]12` (some centres undefined) stands -0.137.

Values taken from PubChem BioAssay.
